This note sets out measurements from PubChem BioAssay AID1014 (NMMLSC, 2008).

The structures appear in SMILES notation. Active and inactive are the calls of the source. No stated cut-off is given here; in the data, active means inhibition of mean fluorescence above about 33%; inactive means the rest.

A short description of the experiment: quorum sensing inhibitors in bacterial reporter, SAR follow-up, flow cytometry, SAR analogs (AID 1014).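 Further: Staphylococcus aureus RN6390 with RNAIII-GFP reporter stimulated by AIP; bacteria incubated with compound for 3 hours at 37 °C.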 The conditions noted are these: at 20 µM, stronger effect = higher value; inhibition of percent positive cells: flow cytometry fluorescence, measured here: percent reporter-positive cells. (In flow cytometry, cells or beads pass a laser one at a time.)
On to `CCOC(=O)c1c(-c2ccc(OC)cc2)oc2ccc(O)cc12`, for which the inhibition of percent positive cells worked out at 0.1% and the inhibition of mean fluorescence was -20.8% (inactive).

With `CC1CCCN(C(C(=O)Nc2ccc(C(C)C)cc2)c2ccc3c(c2)OCO3)C1` (stereo not drawn), the inhibition of mean fluorescence was 23.8% (inactive) and the inhibition of percent positive cells is 0.5%.

Take `CCN1CCN(C(CNC(=O)c2ccc(F)cc2)c2cccnc2)CC1` (stereo not drawn): the inhibition of percent positive cells was -0.6% and the inhibition of mean fluorescence is -8.8% (inactive).

With `CCOC(=O)c1c(-c2ccccc2)oc2ccc(O)cc12`, the inhibition of percent positive cells was -0.9% and the inhibition of mean fluorescence is 13.3% (inactive).
